# The whole screen tested about 53,000 compounds, of which about 900 (1.7%) showed an effect of 50% or more. The sample holds strong results, similar compounds and a random draw of the others, so the mix is not that of the screen.
# Test system: Mycobacterium tuberculosis
# Assay: Cornell - Phenotypic assay to identify agents that inhibit growth of Mycobacterium tuberculosis
# Format: functional
# Set-up: scale not given: direction of the effect not stated beside the values
# Settings: 10 mM as filed; unlikely as a test dose
row,Compound,Percent Effect
1,Cc1ccc(C(=O)N2C[C@H]3CCC[C@@]3(COc3ccccn3)C2)nc1.O=C(O)C(F)(F)F.O=C(O)C(F)(F)F,19.03%
2,O=C(NCCn1ccnc1)N1CCN(c2nccs2)CC1,-3.95%
3,Cc1cc(C(F)F)nn1C(C)C(=O)NCc1ncc[nH]1 (configuration not stated),51.24%
4,O=C(c1sccc1Cl)N1CCC(Cn2cc(CO)nn2)CC1,28.9%
5,CC(Cn1cccn1)NCc1csc(-c2ccc(F)cc2)n1 (configuration not stated),35.16%
6,Cc1ccc(CN2Cc3c(C(=O)N4CCOCC4)nn(C)c3C2)s1.O=C(O)C(F)(F)F,15.84%
7,Cc1noc(C(C)C)c1C(=O)NS(=O)(=O)c1ccc(Cl)cc1,78.7%
8,CC1CCC(NS(=O)(=O)CC(=O)NC2(C(N)=O)CCCC2)CC1 (configuration not stated),-11.11%
9,CCOc1cccc(COC(=O)c2ccc(Cl)cn2)n1,25.49%
10,COc1ccc(CN2CC(=O)N(c3ccc(C)cc3)CC2C)cc1O (configuration not stated),5.464%
11,Cc1ccccc1N1CCN(c2ccncn2)C(C)C1 (configuration not stated),16.47%
12,CC(C)C(=O)N1CCC(NCc2c(C(C)C)nn(C)c2N(C)C)CC1,31.79%
13,CCOc1cccc2c1OCC(C(=O)NS(=O)(=O)c1cncc(Br)c1)=C2,44.21%
14,Cc1nn2c(NC(=O)CSc3nccn3C)csc2nc1=O,-11.03%
15,CCc1nc2ccccc2c(=O)n1CC1(O)CCN(C(=O)COC)CC1.Cl,10.94%
16,Cc1cnc(N2CCC3(CC(=O)N(Cc4csc(C)n4)C3)C2)nc1.O=C(O)C(F)(F)F (configuration not stated),10.64%
17,CC(C)NC(=O)N1CCN(Cc2ccccn2)CC2(CC(=O)N(C)C2)C1.O=C(O)C(F)(F)F.O=C(O)C(F)(F)F (configuration not stated),-0.1639%
18,CCOc1cccc(CCNC(=O)Cc2ccn[nH]2)n1,-3.182%
19,COc1cc(CN2CCCC2)ccc1OC12CCCN(CC1)C2 (configuration not stated),6.74%
20,COC1CCN(S(=O)(=O)NCC2COc3ccccc3C2)CC1 (configuration not stated),23.14%
21,COc1c(CNCc2nnc3n2CCCCC3)c(C(C)C)nn1C.Cl,-4.214%
22,Cc1nn(C)c2nc(N(CCN(C)C)C3CCCC3)sc12,19.35%
23,CN(C)C(=O)c1cnc2n1CCN(Cc1ccsc1)C2.O=C(O)C(F)(F)F,1.254%

row,Compound,Percent Effect
1,Cc1cccc(CN2CCC3(CCN(c4ncccn4)C3)C2=O)c1 (configuration not stated),5.151%
2,CC(C)c1cc(N2CCC(N)CC2)n2nccc2n1,24.37%
3,CNCc1cc(F)ccc1Oc1ccc(Cl)cc1,-16.87%
4,CC(C)Nc1nc2c(s1)C(=O)CN(CC1CC1)C2,-4.506%
5,Cc1cc(-c2cnc(N3CCC(O)CC3)nc2-c2cccnc2C)on1,-33.62%
6,Fc1ccc(NCc2ncc[nH]2)cc1Br,55.27%
7,CC(C)c1nn(C)c(N(C)C)c1CNC1CCCCNC1=O (configuration not stated),91.87%
8,O=C(O)C(F)(F)F.c1ccc(N2CCCC3(COCCN(c4nccs4)C3)C2)nc1 (configuration not stated),51.66%
9,c1cncc(Cc2nnc3n2CCN(CC2CCOC2)CC3)c1 (configuration not stated),8.69%
10,Cc1n[nH]c(C)c1-c1nccnc1CC1CCN(C(C)C)CC1,-33.1%
11,Cc1nc(CCN2CCC(Oc3ccccc3F)CC2)cs1,0.3496%
12,CCS(=O)(=O)N1C[C@H]2CN(CC3CC3)C(=O)[C@H]2C1,-29.96%
13,COc1nccnc1-c1cc(NC2CCCC2)nc2[nH]ccc12,101.6%
14,CCN(CC(C)C#N)C(=O)CNc1cc(Cl)ccc1C(N)=O (configuration not stated),-0.05585%
15,CC(=O)N1CCC(CCc2ccnc(NC(=O)c3ccccn3)c2)CC1,-18.95%
16,CCC(Nc1nc(C(C)C)nc2c1cnn2C)c1ccc(O)cc1 (configuration not stated),1.347%
17,COCC(=O)NCc1ccc(-c2ccccc2C(=O)O)cn1,56.05%
18,O=C(c1cc(COc2ccc3c(c2)OCO3)[nH]n1)N1CCCO1,80.32%
19,Cc1cc(C(=O)N2CCc3c(CN(C)C(C)C)n[nH]c3C2)[nH]n1,21.29%
20,CCOc1ncccc1CNC(=O)NCCNC(=O)c1ccco1,0.1336%
21,Cc1nc(CNCC2CCCN2c2cccnn2)oc1C (configuration not stated),5.973%
22,CCN(Cc1ccncc1)CC1(O)CCN(C(=O)c2cccc(C)n2)C1 (configuration not stated),-8.223%
23,Cn1cc(CNC(=O)Nc2ccc(S(=O)(=O)C(F)F)cc2)cn1,33.37%

row,Compound,Percent Effect
1,Cc1c(C(=O)N2CCC(C(=O)c3nc4ccccc4s3)CC2)cnn1C,60.09%
2,Cc1[nH]n(-c2ccccc2)c2nnc(N)c1-2,107.4%
3,Cc1nc(N2CCCC2)nc2c1CCN(Cc1nccn1C)CC2.O=C(O)C(F)(F)F,0.1901%
4,Cn1nc(Cl)cc1C(=O)N1CCC(C(=O)c2nc3ccccc3s2)CC1,-10.64%
5,CCCn1nnnc1COc1ccc(C(=O)OC)cc1OC,7.789%
6,O=C(Cc1c[nH]c2ccccc12)N1CCN(C(=O)c2ccoc2)CC1,-1.862%
7,Fc1ccc(OC2CCN(CCn3cncn3)CC2)cc1,21.61%
8,C/N=C1/c2cc3cc(OC)ccc3n2CCN1Cc1ccccc1.Cl,57.78%
9,CSc1sc2c(O)cc(=O)[nH]c2c1C(N)=O,28.59%
10,Cc1cc(C[C@@H]2COC[C@H]2NCc2ccc(C)c(C)c2)on1.O=C(O)CC(O)(CC(=O)O)C(=O)O,-9.136%
11,OCCc1cc(C2CCCN2c2ncccn2)n[nH]1 (configuration not stated),5.746%
12,NC(=O)CSCC(=O)NCC1CCCC1,-10.13%
13,CC(C)c1cc(C(=O)O)nc2[nH]c(=O)[nH]c(=O)c12,12.95%
14,CS(=O)(=O)N1CCN(c2ccnc(N3CCCCC3)n2)CC1,63%
15,CN(C)c1nc2n(c(=O)n1)CCN2C(=O)Nc1cccc(Cl)c1,-1.647%
16,CC(C)CCN1C(=O)C2(NC(=O)c3ccccc3O2)c2ccccc21 (configuration not stated),40.69%
17,Cc1c(CN2CCOCC2)c(O)n(CCO)c(=O)c1C#N,-84.89%
18,O=C(NCc1ccnc(OCC2CC2)c1)C1COc2ccccc2O1 (configuration not stated),12.77%
19,CC(=O)N1CCN(C(C)c2nnc(CC(C)C)o2)CC1 (configuration not stated),3.173%
20,CC(C)N(C(=O)Cn1c(-c2ccco2)cc2cccnc21)C(C)C.Cl,99.58%
21,Cc1cnc(NC(=O)c2csc(NCC(C)C)n2)s1,60.38%
